In PubChem BioAssay AID684 (PCMD, 2007):
Screen size: about 62,000 compounds; about 95 (0.2%) were called active. What follows is part of a selection rich in actives, with near analogues and random picks from the rest. A number with no mark means an inactive call. Cut-off read from the data, not from the text of the source: active = inhibition above about 20% (passing the limit was not always enough); inactive = the rest.

Each compound was assayed against Coagulation factor XII (Homo sapiens) (UniProt P00748) (assay: human factor XIIa inhibitors, primary screen, biochemical, pooled compound mixtures, fluorogenic substrate (AID 684;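 note: 0% = enzyme without compound and 100% = no enzyme blank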)). Conditions: purified FXIIa, at 5 µM, hits give high values.
Sequence of Coagulation factor XII (Homo sapiens) (P00748 20-372 limits assumed): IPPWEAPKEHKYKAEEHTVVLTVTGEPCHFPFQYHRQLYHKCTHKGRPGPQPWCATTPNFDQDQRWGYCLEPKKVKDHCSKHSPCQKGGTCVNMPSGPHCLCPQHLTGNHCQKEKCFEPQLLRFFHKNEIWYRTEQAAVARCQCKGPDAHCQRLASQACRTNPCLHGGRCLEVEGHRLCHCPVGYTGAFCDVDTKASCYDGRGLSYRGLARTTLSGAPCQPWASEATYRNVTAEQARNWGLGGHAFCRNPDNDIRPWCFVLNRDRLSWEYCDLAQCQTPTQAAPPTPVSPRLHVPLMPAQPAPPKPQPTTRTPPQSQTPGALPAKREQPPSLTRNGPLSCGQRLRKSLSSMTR
Sequence of Coagulation factor XII (Homo sapiens) (P00748 373-615 limits assumed): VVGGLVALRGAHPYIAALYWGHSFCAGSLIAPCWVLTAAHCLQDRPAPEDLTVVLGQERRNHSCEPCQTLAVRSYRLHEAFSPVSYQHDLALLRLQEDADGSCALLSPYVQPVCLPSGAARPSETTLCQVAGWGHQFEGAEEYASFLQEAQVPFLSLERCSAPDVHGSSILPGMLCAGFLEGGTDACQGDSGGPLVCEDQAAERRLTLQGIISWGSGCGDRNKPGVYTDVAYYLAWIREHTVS

| Compound | inhibition |
| --- | --- |
| CCN(CC)c1ccc2cc(C(=O)O)c(=O)oc2c1 | -2.87% |
| CC(C)Oc1ccc(C2NC(=O)NC2=O)cc1 (stereo not given) | -16.2% |
| CC(=O)Nc1ccc(S(=O)(=O)N2CCC(N(C)CCC(C)C)CC2)cc1 | -1.44% |
| COc1ccc(NC(=O)CN(C)S(=O)(=O)c2ccccc2)cc1OC | 19.2% |
| Cc1cccc(NC(=O)CSc2nnc(NC(=O)CN3CCOCC3)s2)c1 | 0.94% |
| COc1ccccc1N1CCN(C(=O)c2c(-c3c(Cl)cccc3Cl)noc2C)CC1 | -18.6% |
| Cc1ccc(C(c2sc3nc(C)nn3c2O)N2CCN(c3ccc(F)cc3)CC2)cc1 (stereo not given) | 3.33% |
| COCCNC(=O)c1ccccc1-c1nc(-c2ccccc2Cl)no1 | 6.16% |
| CC1(C)C2CCC1(C)C(OC(=O)CCn1ccnc1)C2 (stereo not given) | 3.17% |
| CCCn1nnc2sc3c(c2c1=O)CCC(C)C3 (stereo not given) | 1.96% |
| CC(C)Cn1c(CN(Cc2ccccc2)Cc2ccccc2)nc2c1c(=O)n(C)c(=O)n2C | 2.03% |
| O=C(COc1ccccc1)N1CCc2ccccc2C1 | 9.32% |
| CCOCC(=O)NCc1ccc2c(c1)cc(C)n2C | 5.58% |
| COc1cc(OC)c(C(=O)Nc2ccc(N(C)C)cc2)cc1OC | 6.85% |
| CCOc1ccc(NC(=O)N(CCC(C)C)C(C)c2ccco2)cc1 (stereo not given) | 29.7% |
| Nn1c(SCC(=O)NC(=O)NC2CCCC2)nnc1-c1ccccc1F | 3.32% |
| COc1ccccc1NC(=O)c1ccc(C)s1 | -2.31% |
| Cc1cc(=O)n2nc(N3CCCC3C(=O)NCCCN3CC(C)CC(C)C3)sc2n1 (stereo not given) | -7.38% |
| c1ccc(CCC2=NCCn3cccc32)cc1 | 6.93% |
| CC(=O)Nc1ccn(Cc2c(F)cccc2Cl)n1 | 1.78% |
| CCN1C(=O)/C(=C\N2CCN(c3cccc(Cl)c3)CC2)SC1=S | 20.4% (active) |
| CCC(C)Sc1nc2c(c(=O)[nH]c(=O)n2C)n1CC(O)COc1cccc2ccccc12 (stereo not given) | -0.685% |

| Compound | inhibition |
| --- | --- |
| CCN(CC)P(=O)(C(NC(=O)OC)C(F)(F)C(F)(F)C(F)(F)C(F)F)N(CC)CC (stereo not given) | 0.97% |
| COc1ccccc1C(=O)C(O)c1ccccc1OC (stereo not given) | 5.88% |
| CCOC(=O)c1ccc(N2C(=O)CC(Sc3nc(O)c(CC)c(=O)[nH]3)C2=O)cc1 (stereo not given) | -16.1% |
| Cc1ccc(-n2ncc3c(=O)[nH]cnc32)c(C)c1 | 20.5% (active) |
| O=C(c1cc(-c2ccccc2O)on1)N1CCCC1 | -13.8% |
| COc1cccc(NC(=O)c2ccccc2SC)c1 | -1.39% |
| CC/C(=N\O)C(C)(C)/[N+]([O-])=C/c1ccc(Br)cc1 | 8.49% |
| Cc1ccc(CN2C(=O)CCC2C(=O)NCCCN2CCCCC2C)cc1 (stereo not given) | 5.07% |
| O=C(CN1C(=O)COc2ccccc21)NCCN1CCc2ccccc2C1 | 2.87% |
| O=C(c1cc(-c2ccc(O)cc2)on1)N1CCCc2ccccc21 | 3.9% |
| CCCn1c(SCC(=O)N2CCc3ccccc32)nnc1-c1ccncc1 | -0.835% |
| CCc1nc(C)cn1S(=O)(=O)c1cc(OC)c(C)cc1C | 9.21% |
| COc1ccc(N2C(=O)C3CCCN3C2c2cc(OC)c(OC)cc2OC)cc1 (stereo not given) | -16.1% |
| CC1(C)CC(=O)c2sc(N)nc2C1 | 4.78% |
| O=C(NCCCNCc1ccccc1)c1ccc(/C=N/O)nc1 | 1.86% |
| COc1ccc(Cn2cccc(NC(=O)Nc3ccc(C#N)cc3)c2=O)cc1 | 10.3% |
| Cc1ccccc1C(OCC(O)CN1CCCCC1CCO)c1ccccc1 (stereo not given) | 4.15% |
| Cc1ccc(Cn2ccc(NC(=O)C3C4CCC(C4)C3C(=O)O)n2)cc1 (stereo not given) | -2.65% |
| Cc1ccn2cc(-c3nonc3C)cc2c1 | 9.55% |
| CCN1CCCC1CNC(=O)Cn1cnc2ccc(S(=O)(=O)N3CCC(C)CC3)cc2c1=O (stereo not given) | 9.9% |
| CCOC(=O)c1cccc(NC(=O)CCn2nnc3ccccc32)c1 | -0.18% |
| Cn1cc(S(=O)(=O)N2CCC(Cc3ccccc3)CC2)c(=O)n(C)c1=O | -15.8% |

| Compound | inhibition |
| --- | --- |
| OCCNCCCCOc1ccccc1F | -11.6% |
| CCCN(c1ccc(C(C)C)cc1)S(=O)(=O)c1c(C)[nH]c(=O)[nH]c1=O | -19% |
| Cc1ccc(S(=O)(=O)C2(S(=O)(=O)c3ccc(C)cc3)CCCC2)cc1 | 5.75% |
| CCOC(=O)c1cc2occc2n1CC(=O)N1CCN(C(=O)c2ccco2)CC1 | 9.63% |
| C/C(=C\C(=O)c1ccccc1)Nc1cccc(O)c1 | 2.12% |
| COc1ccc(N2CCN(CCNC(=O)c3nnc(Cc4c(F)cccc4Cl)o3)CC2)cc1 | 10.3% |
| CCOc1ccc(CCNC(=O)C(CC)n2nc(C)n3c(cc4sccc43)c2=O)cc1OCC (stereo not given) | 8.5% |
| O=C(Nc1c(Cl)cccc1Cl)C1CCC1 | -1.33% |
| Cc1ccc(-n2ncc3c2ncn2nc(-c4ccco4)nc32)c(C)c1 | 0.945% |
| Cc1ccc2c(c1)C(O)(CC(=O)c1cccnc1)C(=O)N2 (stereo not given) | 10.7% |
| CCCCn1c(=S)[nH]c2ncccc2c1=O | 4.05% |
| Cc1ccnc(SCCn2c(N(C)Cc3ccccc3)nc3c2c(=O)n(C)c(=O)n3C)n1 | 5.5% |
| CC(=O)NCC(=O)N(C)C(C(=O)Nc1ccc2c(c1)OCCO2)c1ccccc1 (stereo not given) | 16.7% |
| CCc1nnc(NS(=O)(=O)c2ccc(NS(=O)(=O)c3ccccc3)cc2)s1 | -2.69% |
| CC(=O)Oc1ccc(C)cc1N1C(=O)c2ccc(C(=O)O)cc2C1=O | 9.34% |
| COC(=O)CSc1nc(C2CC2)nc2ccccc12 | -5.91% |
| Cc1csc(NC(=O)CN2CCCCCC2)n1 | 7.17% |
| Brc1ccc(OCCn2ccnc2)cc1 | 10.3% |
| O=C(CCS(=O)(=O)c1ccccc1)Nc1nc2c(s1)CCCC2 | 24.1% |
| Cc1cc(C)c(C#N)c(SCS(=O)c2ccc(C(C)(C)C)cc2)n1 (stereo not given) | 4.64% |
| CCOC(=O)c1sc(NC(=S)n2cc(C)cn2)c(C(=O)OCC)c1C | 7.4% |
